Source: PubChem BioAssay (The Scripps Research Institute Molecular Screening Center)
An excerpt weighted towards active compounds, which were near 3.4% of everything screened.
GPR151 activ – activators of human GPR151 | Q8TDV0 | PathHunter beta-arrestin GPR151 cells, luminescence | activation, % at 11.2 µM | 650,000 tested, 1% active; in the data active means activation above about 4.9%;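 further: 0% = median of compound wells and 100% = cells with positive control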
Target sequence (Q8TDV0 whole entry, looked up): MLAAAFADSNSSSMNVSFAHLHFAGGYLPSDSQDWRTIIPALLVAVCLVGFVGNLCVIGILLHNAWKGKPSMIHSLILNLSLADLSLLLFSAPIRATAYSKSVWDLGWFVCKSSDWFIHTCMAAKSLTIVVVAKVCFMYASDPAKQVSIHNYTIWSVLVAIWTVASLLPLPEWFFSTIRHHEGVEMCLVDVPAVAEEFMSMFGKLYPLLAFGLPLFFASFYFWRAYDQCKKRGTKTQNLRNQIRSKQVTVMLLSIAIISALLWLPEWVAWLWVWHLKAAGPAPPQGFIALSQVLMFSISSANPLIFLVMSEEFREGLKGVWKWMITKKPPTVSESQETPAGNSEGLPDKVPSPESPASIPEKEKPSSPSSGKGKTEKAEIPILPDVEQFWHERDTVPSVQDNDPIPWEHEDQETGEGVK
MITF inh – inhibitors of human MITF | O75030 | AlphaScreen MITF homodimerization, bead proximity signal | inhibition, % at 2.6 µM | 650,000 tested, 0.91% active | AID 1259374; in the data active means inhibition above about 50%;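 further: 0% = vehicle wells with protein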
FBW7 act – human FBW7 E3 ligase activation, primary screen. 650,000 tested, 0.13% active. Q969H0. normalized activity (activation), % at 26.1 µM. AlphaScreen FBW7–phospho-cyclin E peptide binding, activator screen; in the data active means normalized activity above about 1.9%;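 further: purified mutant Fbw7 with reduced substrate affinity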
TEAD-YAP block – TEAD-YAP interaction inhibition. 640,000 tested, 1.4% active. inhibition, % at 9.12 µM. HEK-TIYL cells, TEAD-Gal4/YAP UAS-luciferase luminescence; in the data active means inhibition above about 32%;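 further: 0% = median of test compound wells and 100% = reference inhibitor wells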
The depositor's hits bear a star.

SMILES | GPR151 activ | MITF inh | FBW7 act | TEAD-YAP block
CS/C(=C\[N+](=O)[O-])Nc1ccc(C(C)C)cc1 | -0.5 | -15.9 | 0.1 | 53.5*
Cc1ccc(Nc2nc(OC(C(F)(F)F)C(F)(F)F)nc(OC(C(F)(F)F)C(F)(F)F)n2)cc1 | 3.7 | -11.5 | 0.1 | -0.9
CCC(CO)Nc1ccc2ncc(-c3cccc(CO)c3)n2n1 (stereo unspecified) | -0.3 | -13.9 | -0.1 | 48.0*
COc1ccc(-c2nc(NC3CC3)c3ncn(-c4ccsc4)c3n2)cc1 | 1.9 | 3.0 | 0.1 | 50.1*
CCn1c(=O)n(CC(=O)NCC2COc3ccccc3O2)c(=O)c2ccccc21 (stereo unspecified) | -0.8 | 5.8 | 0.0 | -1.9
CC(C)[C@@H](CO)Nc1ccc2ncc(-c3cccc(N)c3)n2n1 | -0.4 | -10.7 | -0.6 | 16.6
CC1=C(C(=O)OCC(C)C)C(c2ccccc2F)C2=C(CC(c3cccs3)CC2=O)N1 (stereo unspecified) | -2.1 | 4.5 | 0.2 | 32.5*
Cc1nc(NCc2cnn(C)c2)sc1-c1ccn(C2Cc3ccccc3C2)n1 | 0.6 | 1.1 | 0.5 | -4.0
O=C(Nc1nc(-c2ccccn2)cs1)c1ccc(Oc2ccccc2)cc1 | -1.3 | 0.4 | -0.1 | 43.0*
COc1ccc(C(=O)n2nc(N)c3cc4ccc(C)cc4nc32)cc1 | -1.8 | 10.5 | 0.1 | -37.2
COc1ccc(N2CCN(c3ncnc4c3cnn4C)CC2)cc1 | 0.5 | -0.4 | -0.2 | -3.9
Fc1cc(-c2nc(Nc3ccc(N4CCOCC4)cc3)ncc2F)cc(N2CCOCC2)c1 | 0.8 | -2.3 | -0.2 | 1.2
COc1ccc(N2C(N)=C(C#N)C(c3ccc(OC)c(OC)c3)C3=C2CC(C)(C)CC3=O)cc1 (stereo unspecified) | -0.8 | -1.4 | 0.0 | 40.0*
CC(=O)c1ccc(OCCCC(=O)Nc2nc(-c3c[nH]c4ccccc34)cs2)cc1 | -0.1 | 19.2 | 0.3 | 6.4
COc1cccc(/C=N/NC(=O)C(=O)N/N=C/c2cccc(OC)c2O)c1O | -0.4 | -205.4 | -1.4 | 12.5
COc1ccc(COC(=O)c2c(SC)nsc2SC)cc1 | -1.9 | 1.3 | -0.3 | 37.9*
COc1cc(-c2cnc3ccc(N[C@H](CO)C(C)C)nn23)ccc1O | -0.4 | -12.5 | -0.5 | 93.2*
NC1=NC(=O)/C(=C/c2ccc(-c3cccc(C(=O)O)c3)o2)S1 | 0.4 | 2.9 | -0.2 | 70.2*
CC(=O)N(C1=C(N2CCCCC2)C(=O)c2ccccc2C1=O)c1cccc(Cl)c1 | -0.2 | 56.2* | -0.3 | -2.4
CCC(=O)Nc1nc(C)c(-c2csc(Nc3cc(OC)ccc3OC)n2)s1 | -0.4 | 16.4 | -0.1 | 6.0
Cc1ccc2nc(NS(=O)(=O)c3ccc(Cl)cc3)c(Cl)nc2c1 | 1.4 | 3.9 | 0.0 | -10.5
C/C(Cl)=C/Cn1c(N2CCNCC2)nc2c1c(=O)[nH]c(=O)n2C | -1.3 | 17.3 | 0.5 | 10.6
O=C(NC1CCN(Cc2ccccc2)CC1)c1ccc2cncc(-c3ccccc3)c2n1 | 1.3 | 16.2 | -0.2 | 65.2*
O=C(Cc1cn(-c2ccc(N3CCOCC3)nn2)c2ccccc12)NCCCN1CCCC1=O | -1.1 | -5.5 | 0.2 | -7.6
CCCSC1=C(C#N)C(c2ccc3c(c2)OCO3)CC(=O)N1 (stereo unspecified) | -1.4 | 1.1 | 0.0 | -6.2
SMILES | GPR151 activ | MITF inh | FBW7 act | TEAD-YAP block
CCOC(=O)c1cnn(-c2nc(-c3ccccc3)cc(-c3ccccc3)n2)c1-c1cc(F)c(F)c(F)c1F | 0.5 | -5.6 | 0.0 | 9.2
COc1cc(/C=C2/OC(c3ccc(F)cc3)=NC2=O)cc(OC)c1OC | -0.9 | -4.2 | 0.5 | -1.9
Cc1ccc(-c2nc3n(c2CNC(=O)c2ccc(F)cc2)CCS3)cc1 | -1.6 | -0.3 | -0.1 | -13.0
Cc1cc(N/N=C/c2ccc(O)c(C)c2O)nc(-c2ccccc2O)n1 | 0.4 | -1.9 | 0.2 | 42.3*
CN1CCN(c2ccnc3c(-c4ccc(O)cc4)cnn23)CC1 | 0.2 | 77.5* | -0.6 | 43.5*
COc1cc(/C=C2\SC(=Nc3ccc(F)cc3)NC2=O)cc(OC)c1OC | 0.2 | 2.2 | 0.0 | 2.9
O=C(Nc1cccc(O)c1)c1ccc(N2C(=O)c3cccc([N+](=O)[O-])c3C2=O)cc1 | -2.6 | 15.5 | 0.3 | 34.2*
Cc1ccnc(NC(c2ccco2)c2c(C)[nH]c3ccccc23)c1 (stereo unspecified) | -0.2 | -8.8 | -0.2 | 38.0*
COc1ccc(/C=C2/SC(=O)N(CCCC(=O)Nc3cccc(O)c3)C2=O)cc1 | 0.4 | -3.5 | 0.0 | 66.2*
